According to PubChem BioAssay (EPA / NIEHS):
The source made the active and inactive calls. The calls were made as follows: active = hit-call score of the fitted dose curve at least 0.9, where 1 is the maximum; inactive = score below 0.9.

read-out: Collagen IV, COL4A1 (gene 1282); assay: BSK_MyoF_CollagenIV: BioMAP Diversity Plus: MyoF Assay for Collagen IV Biomarker Activity (AID 2284247); conditions: primary human lung fibroblasts
Method in brief: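 Collagen IV quantified by ELISA in human lung fibroblast cultures 24 h after chemical treatment, with DMSO as baseline. Parallel SRB staining (0.1% SRB after TCA fixation, 560 nm) flags overt cytotoxicity.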

Row | SMILES | outcome | AC50
1 | CCCCCCC(O)CCCCCCCCCCC(=O)OC (stereo unspecified) | inactive | 
2 | Cc1cc(-n2nc3ccc(Cl)cc3n2)c(O)c(C(C)(C)C)c1 | inactive | 
3 | Oc1cccc2ccccc12 | inactive | 
4 | CN(C)c1ccc(C(c2ccccc2)c2ccc(N(C)C)cc2)cc1 |  | 11.9 µM (active)

read-out: Plasminogen activator inhibitor-1 (PAI1), SERPINE1 (gene 5054); assay: BSK_MyoF_PAI1: BioMAP Diversity Plus: MyoF Assay for Plasminogen activator inhibitor-1 (PAI1) Biomarker Activity (AID 2284256); conditions: primary human lung fibroblasts;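 also: PAI-1 protein level measured by ELISA in fibroblast cultures; PAI-1 read 24 h after compound addition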
Method in brief: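 MyoF lung fibroblasts, human primary; compound 24 h; PAI-1 ELISA; positive-direction fit vs DMSO baseline; parallel SRB total-protein staining for cytotoxicity.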

Row | SMILES | outcome
5 | CCCCCCC(O)CCCCCCCCCCC(=O)OC (stereo unspecified) | inactive
6 | Cc1cc(-n2nc3ccc(Cl)cc3n2)c(O)c(C(C)(C)C)c1 | inactive
7 | Oc1cccc2ccccc12 | inactive
8 | CN(C)c1ccc(C(c2ccccc2)c2ccc(N(C)C)cc2)cc1 | inactive

read-out: Interleukin-8 (IL8), CXCL8 (gene 3576); assay: BSK_MyoF_IL8: BioMAP Diversity Plus: MyoF Assay for Interleukin-8 (IL8) Biomarker Activity (AID 2284261); conditions: primary human lung fibroblasts
Method in brief: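 Lung fibroblasts (human primary) → chemical exposure → 24 h → IL-8 measured by ELISA. Signal increase scored versus DMSO control.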

Row | SMILES | outcome | AC50
9 | CCCCCCC(O)CCCCCCCCCCC(=O)OC (stereo unspecified) | inactive | 
10 | Cc1cc(-n2nc3ccc(Cl)cc3n2)c(O)c(C(C)(C)C)c1 | inactive | 
11 | Oc1cccc2ccccc12 |  | 6.06 µM (active)
12 | CN(C)c1ccc(C(c2ccccc2)c2ccc(N(C)C)cc2)cc1 | inactive | 

read-out: Decorin, DCN (gene 1634); assay: BSK_MyoF_Decorin: BioMAP Diversity Plus: MyoF Assay for Decorin Biomarker Activity (AID 2284265); conditions: primary human lung fibroblasts
Method in brief: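 ELISA readout of decorin, 24 h post-dosing; primary human lung fibroblast (MyoF) culture; gain-of-signal fit vs DMSO baseline.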

Row | SMILES | outcome
13 | CCCCCCC(O)CCCCCCCCCCC(=O)OC (stereo unspecified) | inactive
14 | Cc1cc(-n2nc3ccc(Cl)cc3n2)c(O)c(C(C)(C)C)c1 | inactive
15 | Oc1cccc2ccccc12 | inactive
16 | CN(C)c1ccc(C(c2ccccc2)c2ccc(N(C)C)cc2)cc1 | inactive

read-out: not listed separately; assay: BSK_MyoF_SRB: Viability Assessment in the BioMAP Diversity Plus: MyoF Assay (AID 2284267); conditions: primary human lung fibroblasts;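 also: total protein by SRB absorbance in parallel cultures as cytotoxicity measure; cells assessed 24 h after compound addition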
Method in brief: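 Cytotoxicity read-out: after 10% TCA fixation, parallel human lung fibroblast cultures were stained with 0.1% SRB at 24 h post-dosing and read at 560 nm; DMSO served as baseline.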

Row | SMILES | outcome
17 | CCCCCCC(O)CCCCCCCCCCC(=O)OC (stereo unspecified) | inactive
18 | Cc1cc(-n2nc3ccc(Cl)cc3n2)c(O)c(C(C)(C)C)c1 | inactive
19 | Oc1cccc2ccccc12 | inactive
20 | CN(C)c1ccc(C(c2ccccc2)c2ccc(N(C)C)cc2)cc1 | inactive

read-out: Matrix Metallopeptidase 1 (MMP1), MMP1 (gene 4312); assay: BSK_MyoF_MMP1: BioMAP Diversity Plus: MyoF Assay for Matrix Metallopeptidase 1 (MMP1) Biomarker Activity (AID 2284268); conditions: primary human lung fibroblasts
Method in brief: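 Cells: human lung fibroblasts. Exposure: 24 h chemical dosing. Detection: ELISA for MMP1. Analysis: upward fitting against DMSO negative control.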

Row | SMILES | outcome | AC50
21 | CCCCCCC(O)CCCCCCCCCCC(=O)OC (stereo unspecified) | inactive | 
22 | Cc1cc(-n2nc3ccc(Cl)cc3n2)c(O)c(C(C)(C)C)c1 | inactive | 
23 | Oc1cccc2ccccc12 |  | 12.1 µM (active)
24 | CN(C)c1ccc(C(c2ccccc2)c2ccc(N(C)C)cc2)cc1 | inactive | 

read-out: TIMP metallopeptidase inhibitor 1 (TIMP1), TIMP1 (gene 7076); assay: BSK_MyoF_TIMP1: BioMAP Diversity Plus: MyoF Assay for TIMP metallopeptidase inhibitor 1 (TIMP1) Biomarker Activity (AID 2284269); conditions: primary human lung fibroblasts
Method in brief: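 Fibroblasts from human lung are dosed with chemical, cultured 24 h, and assayed for TIMP-1 by ELISA. Increases over the DMSO baseline are scored, with SRB total-protein staining run in parallel for cytotoxicity.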

Row | SMILES | outcome
25 | CCCCCCC(O)CCCCCCCCCCC(=O)OC (stereo unspecified) | inactive
26 | Cc1cc(-n2nc3ccc(Cl)cc3n2)c(O)c(C(C)(C)C)c1 | inactive
27 | Oc1cccc2ccccc12 | inactive
28 | CN(C)c1ccc(C(c2ccccc2)c2ccc(N(C)C)cc2)cc1 | inactive

tested on: TTR (gene 7276); assay: CCTE_GLTED_hTTR_0.125uM: CCTE's human Transthyretin (hTTR) Inhibition Assay, with 0.125uM TTR, Great Lakes Toxicology and Ecology Division (GLTED) Lab (AID 2284431); conditions: not given;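 also: hits lower the fluorescence signal relative to DMSO baseline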
Method in brief: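 TTR 0.125uM + test chemical, 2 h; ANSA probe displacement; ex 380/em 475 fluorescence; signal loss vs DMSO control.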

Row | SMILES | AC50
29 | O=C(OCc1ccccc1)c1ccccc1 | 20.7 µM (active)
30 | Oc1cccc2ccccc12 | 3.07 µM (active)
31 | CCCCCC[C@@H](O)C/C=C\CCCCCCCC(=O)O | 10.8 µM (active)
